Rows were chosen to be rich in hits. Some 3.4% of all compounds tested hit in one or more screens of this group.
MITF primary: MITF inhibitors, primary screen, biochemical, AlphaScreen, human | 0.91% of 650,000 active | Microphthalmia-associated transcription factor (Homo sapiens), O75030 | AlphaScreen MITF homodimerization, bead proximity signal | inhibition, % at 2.6 µM; in the data active = inhibition above about 50%
FBW7 act: FBW7 E3 ligase activators, primary screen, biochemical, AlphaScreen, human; F-box/WD repeat-containing protein 7 (Homo sapiens), Q969H0; AlphaScreen FBW7–phospho-cyclin E peptide binding, activator screen; normalized activity (activation), % at 26.1 µM; 0.13% of 650,000 active; AID 1259310, 2017; in the data active = normalized activity above about 1.9%;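 note: purified mutant Fbw7 with reduced substrate affinity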
GPR151 ag: activators of human GPR151, primary screen, cell-based, PathHunter beta-arrestin, luminescence; AID 1508602, 2020; activation, % at 11.2 µM; PathHunter beta-arrestin GPR151 cells; G-protein coupled receptor 151 (Homo sapiens), Q8TDV0; 1% of 650,000 active; in the data active = activation above about 4.9%
TEAD-YAP inh: TEAD-YAP interaction inhibition, primary screen, TEAD-YAP interaction inhibitor project, luminescence, HEK-TIYL cells. TEAD-Gal4/YAP UAS-luciferase luminescence. inhibition, % at 9.12 µM. AID 1259422, 2018. 1.4% of 640,000 active; in the data active = inhibition above about 32%
GPR151 conf act: GPR151 activators, triplicate retest, confirmation, cell-based, PathHunter beta-arrestin, luminescence; AID 1508609, 2020; GPR151 PathHunter beta-arrestin cells, 90 min; % of EA-reagent control over plate median; shares compounds with GPR151 ag; 6,700 tested, under 10 active; activation, % at 11.2 µM;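 active = mean percent activation across replicates above the confirmation screen cutoff of 4.91%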
GPR119 counter: GPR119 activators in beta-arrestin cells, counter-screen for GPR151 activator project, cell-based, PathHunter beta-arrestin, luminescence, triplicate | activation, % at 11.2 µM | 90 min; 0 = compound-well median, 100 = enzyme-acceptor control | 0.3% of 6,700 active | shares compounds with GPR151 ag;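 active = mean percent activation in the counterscreen above 29.09%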;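 note: counterscreen on off-target GPR119 to flag nonselective hits from the GPR151 activator screen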
Target sequence (Q8TDV5 whole entry, looked up): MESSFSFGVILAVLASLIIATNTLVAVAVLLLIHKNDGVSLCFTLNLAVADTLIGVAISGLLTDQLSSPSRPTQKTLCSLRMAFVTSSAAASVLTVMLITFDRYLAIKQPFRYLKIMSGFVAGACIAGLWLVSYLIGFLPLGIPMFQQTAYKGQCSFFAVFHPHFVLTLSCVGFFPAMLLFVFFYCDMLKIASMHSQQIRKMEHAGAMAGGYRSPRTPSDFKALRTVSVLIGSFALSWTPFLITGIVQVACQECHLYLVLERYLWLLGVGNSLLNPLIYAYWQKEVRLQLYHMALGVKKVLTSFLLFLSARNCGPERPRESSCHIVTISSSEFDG
Of the large screens only hits and unclear results are named; the others gave an inactive call (follow-up assays come after a bar, where shown); ! = a repeat was not active.

COc1ccc(C(=O)NC(=S)Nc2ccccc2O)cc1	GPR151 ag 6.8 | GPR151 conf act inactive | GPR119 counter inactive
O=C(c1ccc(-c2cccc(Cl)c2Cl)o1)N1CCOCC1	GPR151 ag 7.3 | GPR151 conf act inactive | GPR119 counter inactive
COC(=O)C(Cc1c[nH]c2ccccc12)NC(=O)C(=O)c1c(C)[nH]c2ccccc12 (stereo unspecified)	GPR151 ag 6.9 | GPR151 conf act inactive | GPR119 counter inactive
COc1ccc(CCNC(=O)CNC(=S)N(Cc2ccccc2)Cc2cccs2)cc1OC	none
O=C(CCN1C(=O)C2CCCCC2C1=O)NNc1c(F)c(F)cc(F)c1F (stereo unspecified)	GPR151 ag 5.4 | GPR151 conf act inactive | GPR119 counter inactive
COc1ccc(/C=C2\C=C(c3ccccc3)N(c3ccc(-c4ccccc4)cc3)C2=O)cc1	GPR151 ag 7.0 | GPR151 conf act inactive | GPR119 counter inactive
O=C(O)COc1ccc(C2C3=C(CCCC3=O)OC3=C2C(=O)CCC3)cc1	GPR151 ag 6.2 | GPR151 conf act inactive | GPR119 counter inactive
CCc1nnc2n1NC(=O)CS2	none
C#CCn1c(=NC(=O)CN2C(=O)CCC2=O)sc2c(C)cc(C)cc21	GPR151 ag 7.2 | GPR151 conf act inactive | GPR119 counter inactive
CCc1cccc(NC(=O)Cn2cccc2)c1	GPR151 ag 7.6 | GPR151 conf act inactive | GPR119 counter inactive
COC(=O)C1=C(NC(=O)c2ccccc2Br)CCS1	GPR151 ag 5.0 | GPR151 conf act inactive | GPR119 counter inactive
COc1ccccc1-c1nnc(NC(=O)c2ccc([N+](=O)[O-])s2)o1	GPR151 ag 14.6 | GPR151 conf act inactive | GPR119 counter inactive
O=c1c2ccccc2nc(/C=C/c2cc(Br)ccc2O)n1Cc1ccccc1	none
COc1ccc(CNC(=O)c2ccc(OC(C)C)cc2)cc1	none
CC1Cc2nc(SCC(=O)NCc3ccccc3)n(C)c(=O)c2S1 (stereo unspecified)	GPR151 ag 6.4 | GPR151 conf act inactive | GPR119 counter inactive
CC(=O)c1cccc(-c2ccc(/C=C3\C(=O)NC(=O)C(C#N)=C3C)o2)c1	none
O=c1c(-c2ccccc2)c(N2CCN(c3ccccc3F)CC2)c1=O	none
C#C[C@]1(O)CC[C@H]2[C@@H]3CCC4=Cc5oncc5CC4(C)[C@H]3CCC21C (stereo partly specified)	GPR151 ag 5.5! | GPR151 conf act inactive | GPR119 counter inactive
CCc1ccc2oc(-c3cc(NC(=O)c4cccc(C)c4)ccc3O)nc2c1	none
CC(=O)c1cccc(-c2nc(Nc3ccccc3)c3[nH]cnc3n2)c1	none
COc1cc(Nc2nc(NCCO)c3ncn(-c4ccsc4)c3n2)cc(OC)c1OC	GPR151 ag 5.6, TEAD-YAP inh 36.8 | GPR151 conf act inactive | GPR119 counter inactive
COc1ccc(OC)c(/C=C2\C(C)=C(C#N)c3nc(N)c(C#N)c(C)c32)c1	GPR151 ag 7.2 | GPR151 conf act inactive | GPR119 counter inactive
Brc1ccccc1-c1nnc2sc(-c3ccc4c(c3)OCCO4)nn12	GPR151 ag 5.7 | GPR151 conf act inactive | GPR119 counter inactive
COc1ccc2[nH]cc(CCNC(=O)c3ccc(Br)cc3)c2c1	GPR151 ag 9.4 | GPR151 conf act inactive | GPR119 counter inactive
O=C(C1CCCN(S(=O)(=O)c2cccs2)C1)N1CCn2c1cc1ccccc12 (stereo unspecified)	none
COc1ccccc1Oc1ccc(N2C(=O)c3cccc([N+](=O)[O-])c3C2=O)cc1	GPR151 ag 8.4 | GPR151 conf act inactive | GPR119 counter inactive
Cc1ccc(N2C(=O)CC(NCCc3ccc(Cl)cc3)C2=O)cc1 (stereo unspecified)	GPR151 ag 6.4 | GPR151 conf act inactive | GPR119 counter inactive
COC(=O)c1ccc(NC(=O)CSc2nnc3[nH]c(=O)ccn23)cc1	GPR151 ag 6.3 | GPR151 conf act inactive | GPR119 counter inactive
CCC(C)NC(=O)Cn1nc(-c2ccccc2)ccc1=O (stereo unspecified)	GPR151 ag 8.5 | GPR151 conf act inactive | GPR119 counter inactive
Cc1c(CN2CCC3(CC2)NC(=O)c2ccccc2O3)cnn1C	none
O=C(Nc1ccc(Br)cc1F)c1ccc(Cl)c([N+](=O)[O-])c1	none
COc1ccc(Cl)cc1NC(=O)CSc1nc(N)cc(N)n1	none
NC1=NC(=O)C(CC(=O)Nc2ccccc2NC(=O)CC2SC(N)=NC2=O)S1 (stereo unspecified)	none
Cc1cncc2cccc(NC3CCN(C(=O)[C@H](C)O)CC3)c12	none
Cc1ccc(NC(=O)c2sc3ncn(CC(=O)N4CCOCC4)c(=O)c3c2C)cc1Cl	none
CCSc1ccccc1C(=O)Nc1ccncc1	GPR151 ag 5.0 | GPR151 conf act inactive | GPR119 counter inactive
Cc1ccc(S(=O)(=O)N(C)c2ccc(C(=O)N3CCCCC3)cc2)cc1	none
COc1ccc(OC)c(C2CNC(=O)C2)c1 (stereo unspecified)	none
COc1ccc2c(c1)CCc1c(C(=O)Nc3cccc(C(C)=O)c3)noc1-2	none
Cc1cc(C)nc(CCNCc2c(C(=O)N(C)C)nc3ccc(Cl)cn23)n1	none
O=C1NC(=O)c2cc(NC(=O)C3CC3)ccc21	GPR151 ag 5.2 | GPR151 conf act inactive | GPR119 counter inactive
Cc1cccc(NC(=O)CC(C)S(=O)(=O)c2ccc3c(c2)SCC(=O)N3)c1C (stereo unspecified)	GPR151 ag 5.8 | GPR151 conf act inactive | GPR119 counter inactive
O=C(Nc1ccc([N+](=O)[O-])cn1)C1CCCCC1	GPR151 ag 9.2 | GPR151 conf act inactive | GPR119 counter inactive
COc1ccc(/C=C/C(=O)Nc2sc3c(c2C(=O)NCc2cccnc2)CCCC3)cc1	GPR151 ag 6.7 | GPR151 conf act inactive | GPR119 counter inactive
O=C1NC(=O)N(c2cccc(F)c2)C(=O)/C1=C\C=C\c1ccco1	none
Cc1ccc(F)c(-n2c(=S)sc3c(=O)n(-c4ccccc4)c(SCc4ccccc4C)nc32)c1	none
O=C(Nc1ccc(I)cc1)Nc1ccc([N+](=O)[O-])cc1	none
Cc1ccc(C(=O)N2CCN(Cc3ccc4c(c3)OCO4)CC2)cc1	none
COc1ccccc1C(=O)Nc1ccc2nc(N3CCN(c4ncccn4)CC3)cc(C)c2c1	none
CC1CCN(Cc2ccc([N+](=O)[O-])cc2)CC1	none
Cc1nnc(SCC(=O)NCCC(c2ccccc2)c2ccccc2)s1	GPR151 ag 5.0 | GPR151 conf act inactive | GPR119 counter inactive
COc1cc(C2NC(=O)NC(C)=C2C(=O)OCCSC)cc(Br)c1O (stereo unspecified)	none

Screening data (PubChem BioAssay)
